Compound activity from PubChem.
Compounds with a hit are over-represented: about 5.4% of the library has one in this group of screens.
CSC inhib = cancer stem cell viability inhibitors, primary screen, luminescence; cancer stem cell-like cells viability; inhibition, % at 7.5 µM; 300,000 tested, 1.1% active; in the data active = inhibition above about 75%; inconclusive = no clear call, values can overlap the other calls; tested in HMLE shEcad cells
PP1 counter = PP1-alpha phosphatase inhibitors, primary screen, counter-screen for PP5 inhibitor project, biochemical, fluorescence, OMFP substrate, single point | Serine/threonine-protein phosphatase PP1-alpha catalytic subunit (Homo sapiens), P62136 | purified PP1alpha | inhibition, % at 6.7 µM | 320,000 tested, 0.9% active | AID 2235, 2010;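 active = inhibition above the mean inhibition of all tested compounds plus 3 SD, computed separately for each screening campaign, cut at about 15% in these data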
Target sequence (P62136 whole entry, looked up): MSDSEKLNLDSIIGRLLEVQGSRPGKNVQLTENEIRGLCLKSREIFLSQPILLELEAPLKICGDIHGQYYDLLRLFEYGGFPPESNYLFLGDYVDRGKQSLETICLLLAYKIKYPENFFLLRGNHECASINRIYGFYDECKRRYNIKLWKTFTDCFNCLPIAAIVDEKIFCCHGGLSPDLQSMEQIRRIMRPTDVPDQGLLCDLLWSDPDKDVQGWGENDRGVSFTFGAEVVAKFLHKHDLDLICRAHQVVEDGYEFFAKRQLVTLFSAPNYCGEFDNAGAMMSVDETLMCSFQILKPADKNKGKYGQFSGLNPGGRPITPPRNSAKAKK
ALR H2O2 inh = inhibitors of human ALR sulfhydryl oxidase, primary screen, biochemical, H2O2 detection, HRP-luminol luminescence, single point; FAD-linked sulfhydryl oxidase ALR (Homo sapiens), P55789; purified ALR, DTT oxidation; inhibition, % (concentration not given with the values); 290,000 tested, 3.8% active; AID 485317, 2010;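 active = mean replicate inhibition above about 79%, with every replicate also reaching it, limit read from the data; inconclusive = only one of the two criteria met; inactive = mean below limit and not every replicate reaching it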
Target sequence (P55789 whole entry, looked up): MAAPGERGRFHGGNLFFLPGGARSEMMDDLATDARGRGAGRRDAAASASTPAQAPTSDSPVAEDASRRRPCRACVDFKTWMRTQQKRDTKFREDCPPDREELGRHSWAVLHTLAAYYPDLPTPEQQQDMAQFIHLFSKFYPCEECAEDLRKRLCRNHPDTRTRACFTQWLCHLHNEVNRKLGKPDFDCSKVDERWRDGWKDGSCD
PP5 inh = PP5 phosphatase inhibitors, primary screen, biochemical, fluorescence; purified PP5c, OMFP substrate fluorescence; inhibition, % at 6.7 µM; 320,000 tested, 0.18% active; Serine/threonine-protein phosphatase 5 (Homo sapiens), P53041;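 active = inhibition above the campaign's mean inhibition across all tested compounds plus 3 SD, cut at about 9.5% in these data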
Calb FLC = C. albicans growth inhibition with fluconazole, primary screen, CaCi-2 strain, Alamar Blue fluorescence. 300,000 tested, 0.57% active. growth inhibition, % (no concentration beside the values). C. albicans CaCi-2 (fluconazole-resistant clinical isolate) + fluconazole, 48 h;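 active = growth inhibition above about 58% in most replicates, limit read from the data, passing the limit was not always enough; inconclusive = exactly half the replicates above a set limit; inactive = most replicates below a set limit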;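 note: all wells also contain fluconazole at 8 µg/ml as a sub-toxic cotreatment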
Hits are given with their value; n = inactive; u = inconclusive; x = no result shown.

SMILES | CSC inhib | PP1 counter | ALR H2O2 inh | PP5 inh | Calb FLC
O=C(CCCN1C(=O)/C(=C\c2ccco2)SC1=S)Nc1ccc(O)cc1C(=O)O | n | n | n | n | n
Cc1cc2c(c(/C=C/C(=O)c3ccccc3)c1)OC1(C=C2)Oc2ccccc2C(=O)N1C (stereo not drawn) | 138 | n | n | n | n
Cc1nn(CCCC(=O)NCCc2ccccc2)c(=O)c2nn(-c3ccccc3)c(C)c12 | n | n | n | n | n
O=C(O)c1ccccc1C(=O)NNc1ccc(F)cc1 | n | n | n | n | 101.9
Cc1cc2c(c(=O)o1)C(CCC1CCCCC1)C(C#N)=C(N)O2 (stereo not drawn) | n | n | 96.8 | n | n
COc1ccc(NC(=O)c2cc3sccc3n2Cc2ccc(F)cc2)cc1OC | n | n | x | n | n
COc1ccc(N2CCN(CCNC(=O)C3CC(=O)N(C4CCCC4)C3)CC2)cc1 (stereo not drawn) | n | n | 86 | n | n
Cc1cc(C)nc(SCc2ccc(C(=O)N/N=C/c3ccccn3)cc2)n1 | n | n | n | n | n
COc1ccc(C(=O)NC(=S)NNC(=O)[C@H]2C[C@@H]2c2ccccc2)cc1OC | n | n | n | n | n
Clc1ccc(SCc2csc(N3CCOCC3)n2)cc1 | n | n | n | n | n
CCOc1ccc(OCC(=O)Nc2ccc(N3CCCCC3)cc2)cc1 | n | n | n | n | n
CSC(=NC#N)N1CCN(c2c(C)cccc2C)CC1 | n | n | n | n | n
Cc1cccc(NC(=S)NNC(=O)c2ccc(O)cc2O)c1C | n | n | 99 | n | n
CCCN(CCC)c1ccc(CC(=O)NC(C)Cc2ccccc2)cc1 (stereo not drawn) | n | n | 98 | n | n
O=C(O)c1cc([N+](=O)[O-])ccc1Nc1ccccc1 | n | n | n | n | n
COc1ccc(S(=O)(=O)NCc2ccccc2)cc1Br | n | n | n | n | n
COc1ccc(OC)c(N(CC(N)=O)S(=O)(=O)c2ccc(OC)c(OC)c2)c1 | n | n | 99 | n | n
O=S1(=O)c2ccccc2N=NN1Cc1ccc(Cl)cc1 | n | n | n | n | n
S=C(NCCCN1CCOCC1)N1CCN(c2nc(-c3ccc(Cl)cc3)cs2)CC1 | 104 | n | n | n | u
COc1ccc(CNc2ncc(-c3ccccc3)n2C)c(OC)c1OC | n | n | n | n | n
CCN(CC(=O)Nc1ccc(N2CCOCC2)cc1)C(=O)COc1ccccc1OC | n | n | 90.9 | n | n
CC(=O)N1CCN(c2ccc(NCc3cccc(C)c3)cc2)CC1 | n | n | 99 | n | x
CCOC(=O)c1c(C)[nH]c(C(=O)CSc2ccc(Cl)cc2)c1C | n | n | n | n | n
CC(C)NCC#CCOc1ccc(Cl)cc1 | n | n | n | n | n
O=C1C=C(Nc2ccc(O)cc2)C(=O)c2ccccc21 | 105 | n | x | n | n
SMILES | CSC inhib | PP1 counter | ALR H2O2 inh | PP5 inh | Calb FLC
CN(C)c1ccc(/C=N/Nc2ccc(-n3ccnc3)nn2)cc1 | n | n | 94 | n | n
Cc1ccc(S(=O)(=O)c2ncccc2N)cc1 | n | n | x | n | n
COc1cc(/C(C)=N/NC(=O)CSc2nc3ccccc3[nH]2)ccc1O | n | n | 99.3 | n | n
Cc1cc(N2C(=O)C(O)=C(C(=O)c3ccco3)C2c2ccc(O)cc2)no1 (stereo not drawn) | n | n | n | n | n
O=C1C(Cl)=C(Nc2ccc(O)cc2)C(=O)c2ccccc21 | 124 | n | n | n | n
CCOC(=O)C1(Cc2ccccc2C)CCCN(C(=O)CSC)C1 (stereo not drawn) | n | n | x | n | n
CCn1c(=O)n(CC(=O)Nc2cc(OC)ccc2OC)c(=O)c2ccccc21 | n | n | 98.7 | n | n
Nc1nc(Cl)nc2c1ncn2[C@@H]1O[C@H](CO)[C@@H](O)[C@H]1O | n | n | n | n | n
Clc1ccc(SCc2cn3ccsc3n2)cc1 | n | n | n | n | n
Cc1nn(-c2ccccc2)c(C)c1/C=N/n1c(-c2ccccc2Br)n[nH]c1=S | n | n | 96 | n | n
O=C(CSc1nnc(-c2cccnc2)o1)Nc1nccs1 | n | n | 99 | n | x
O=C(CCc1ccccc1)NCC(c1ccco1)N1CCc2ccccc21 (stereo not drawn) | n | n | 98 | n | n
O=C(Nc1nnc(SCc2cccnc2)s1)C1CC(=O)N(c2ccc(F)cc2)C1 (stereo not drawn) | n | n | 97.0 | n | n
COc1ccccc1N1CCN(S(=O)(=O)c2cc(C)sc2C)CC1 | n | n | x | n | n
CC(C)Oc1ccc(CSc2ncn[nH]2)cc1 | n | n | n | n | n
COc1cccc(CNC(=O)CCNS(=O)(=O)c2ccc3c(c2)CC(C)N3C(C)=O)c1 (stereo not drawn) | n | n | n | n | n
COc1cc(SC)ccc1C(=O)OCC(=O)NCC(C)C | n | n | n | n | n
Cc1ccc(NC2=C(Cl)C(=O)c3ccccc3C2=O)cc1 | 112 | n | n | n | n
Oc1ccc(/C=N/N2CCOCC2)c(O)c1O | n | n | 98 | n | n
CC(C)COc1ccc(-c2nn(-c3ccccc3)cc2CO)cc1 | n | n | n | n | n
O=C(CNC(=O)c1ccc(Cl)cc1)N/N=C/C=C/c1ccccc1 | n | n | n | n | n
O=C(Nc1ccccc1)OCCN1CCN(Cc2ccccc2)CCC1=O | n | n | n | n | n
CC(=O)C1=C(C)NC(SCC(=O)c2ccc(Cl)c(Cl)c2)=C(C#N)C1c1ccco1 (stereo not drawn) | 156.7 | n | n | n | n
O=[N+]([O-])c1ccc(CNc2ccc(Cl)cc2)s1 | n | n | 81.2 | n | n
COc1cc(C(=O)NCC(c2cccnc2)N2CCN(c3ccccc3)CC2)cc(OC)c1OC (stereo not drawn) | n | n | 99 | n | n
SMILES | CSC inhib | PP1 counter | ALR H2O2 inh | PP5 inh | Calb FLC
Cc1csc(SCC(=O)Nc2nc(-c3ccccc3)cs2)n1 | n | n | n | n | n
O=C(NNC(=O)c1cc(-c2ccncc2)nc2ccccc12)c1ccccc1O | n | n | n | n | 85.5
CN(/N=C/c1cc(Br)cc(Br)c1O)c1cccc(C(F)(F)F)n1 | 103.5 | n | x | n | n
O=[N+]([O-])c1ccc(CN2CCN(c3ccc([N+](=O)[O-])cc3)CC2)cc1 | n | n | n | n | n
C=CCNC(=O)/C(C#N)=C/c1ccc(SC)cc1 | n | n | n | n | n
CCC(=O)N1c2ccccc2C(N(C(C)=O)c2ccccc2)CC1C (stereo not drawn) | n | n | x | n | n
CS(=O)(=O)c1ccc(C(=O)Nc2cccc(-c3nc4ccccc4[nH]3)c2)cc1 | n | n | 99 | n | n
CCCCN1C2=NC(c3ccccc3)CN2c2ccccc21 (stereo not drawn) | n | n | 93 | n | n
CCNc1nc(NCC)n2c(SCC(=O)Nc3ccc(Br)cc3F)nnc2n1 | n | n | 98 | n | n
CCC(=O)NC(c1cccs1)c1cc(Cl)c2cccnc2c1O (stereo not drawn) | 119 | n | n | n | 99
